Among all 53,000 sequences or so, about 3,700 (7%) were called active.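 The calls were made as follows: active = gene knockdowns whose robust z-score for IL-1 alpha signal is at least 2 or at most -2, so actives lie on both sides; inactive = the rest.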 The sample as a whole holds a higher share of actives than the screen did.
Assay: Components of the Cytosolic LPS Sensing Pathway: Gene Identification via Genome-wide siRNA Screen;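 also: robust z of the log signal after scaling to non-targeting control siRNA wells of the plate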
Conditions: RAW264.7 macrophages, IL-1a HTRF, actives lie on both sides, screened at 100 nM (by protocol), cells primed 5 h with Pam3CSK4 first
In short: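 Read-out: IL-1a HTRF on supernatant, divided by plate negative-control median ×100, log-transformed and converted to robust z-score. Cells were RAW264.7 given 100 nM siRNA, Pam3CSK4-primed 5 hours, then LipidA-transfected 24 hour.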
With CCCUGACUUGUCCUUACAATT against Trem3 the z-score was -0.831 (inactive).
For GGAAAAAGAGUCCUUCAUGTT against Minar2, the z-score was 1.19 (inactive).
For GGAUGUGCCUCGGUUGGAUTT against Gulo, the z-score was 0.663 (inactive).
With GUGAGAAGUUGUGUAGAGCTT against Fmc1 the z-score was 1.84 (inactive).
With GGAGUGGCUAUGUUUUCGATT against Hrg the z-score was 0.658 (inactive).
With GCUGGGCUUCAACGAUUACTT against Efna4 the z-score was 1.3 (inactive).
In the case of GCGAUUAAGUCUGAAUUGUTT against Cd93, the z-score is reported as 0.425 (inactive).
In the case of GCAUCAUUGUCAAUCAUAUTT against Olfr578, the z-score is reported as -2.25 (active).
In the case of GGCUUGAUCUUCGUAGUGGTT against Arf1, the z-score is reported as 0.132 (inactive).
With GGCCAUAUGUCAAGAAGUUTT against Svs4 the z-score was -1.24 (inactive).
In the case of GCCCAGUCAAGACUAUUCGTT against Csnk2b, the z-score is reported as 1.58 (inactive).
For CGGGAUCUAUCCACUGAUGTT against Nrbp2, the z-score was -0.983 (inactive).
In the case of GGCCACCAUUUCUGAAAUCTT against Tecr, the z-score is reported as 0.714 (inactive).
In the case of GGACAUGACAUUUUUACGCTT against Cyp4f16, the z-score is reported as -1.26 (inactive).
In the case of GGCCCUCAAUACCUGUGGUTT against Olfr690, the z-score is reported as -3.13 (active).
With GGCAGGCAGAAGGCUUUUUTT against Olfr228 the z-score was 1.07 (inactive).
For CGAGCAAAUCUCAUUCAAGTT against Oxgr1, the z-score was 3.07 (active).
With GGAGAAAAAUCCUACCGACTT against Zmym5 the z-score was 0.56 (inactive).
With GGCGAUUCUGGCUCUCUUUTT against Commd9 the z-score was 1.28 (inactive).
With “GGCCAUCCAAGCAUGAGUUTT against Rbfa” the z-score was 1.37 (inactive).
With GGACAUCAUCCAGGAAAACTT against Bcar3 the z-score was -0.347 (inactive).
For GGAGUUUAUGAAAUUCAACTT against Fcgrt, the z-score was 1.34 (inactive).
In the case of GGAGACUCCAUACCAGUGUTT against Zfp329, the z-score is reported as 1.78 (inactive).
In the case of CCUCAAUUGCAUGUGACCUTT against Itgb1bp1, the z-score is reported as -2.32 (active).
In the case of GGAAUUAUCUGAGCCUGUGTT against Fam193b, the z-score is reported as -0.0725 (inactive).
For “GGACCAGUUAAAGUGGCAGTT against Oas1e”, the z-score was -0.00736 (inactive).
With CCAACUUCGAUGCUGAGAGTT against Anxa2 the z-score was -1.8 (inactive).
With GGACUAUGCUGUCCAGAUCTT against Ntn1 the z-score was -0.432 (inactive).
For GCUAACUUAGAUAUCCAGGTT against Abtb2, the z-score was 0.125 (inactive).
In the case of CCCUAGUUACCAAUUCCACTT against Olfr293, the z-score is reported as 2.61 (active).
In the case of ACCCUCACCUCGCAUGACUTT against Pcbd2, the z-score is reported as -1.57 (inactive).
In the case of GCUACAUAAUUCCGAAGUUTT against Fmr1, the z-score is reported as 2.23 (active).
With GCUCUGAAAUGUCUCUCCATT against H2-D1 the z-score was -0.613 (inactive).
For GGUGUAACACUCAUUUAUCTT against Ifitm3, the z-score was 2.88 (active).
For GGAAUGUGCCUAAGUUUGGTT against Ufc1, the z-score was 1.08 (inactive).
For GGAACGUAAACUAAGCCCGTT against Foxb1, the z-score was 0.458 (inactive).
In the case of GCUUGCUUAUGGCCUAUUATT against Ucma, the z-score is reported as -2.05 (active).
For GGGAACCAGUACAAUUACATT against Glt8d1, the z-score was -0.755 (inactive).
With GCUCUACCCUGAAGAUAUATT against Immt the z-score was 2.44 (active).
With GGAGAUGAUCGACGAAGUATT against Tnnc1 the z-score was 0.914 (inactive).
With CGAUAAAAGAGAGAUGAUUTT against Rap1gds1 the z-score was 0.699 (inactive).
With CCAAGGCCAUCUCAUUUUCTT against Olfr749 the z-score was 0.511 (inactive).
In the case of GGCAGACAGAGGGUAAAAATT against Slc24a1, the z-score is reported as -0.956 (inactive).
In the case of GGAAAAUUACAGAAUUGGATT against Dnali1, the z-score is reported as 0.323 (inactive).
For GGAUGUCAAGGACACAGUATT against Olfr73, the z-score was -1.04 (inactive).
With GGCAACAUUGAACAUGCCUTT against Stambp the z-score was -1.76 (inactive).
For CCAAGUUCGUGACAAACAUTT against Trpv1, the z-score was -0.0275 (inactive).
For GGGAAGAACUUCAAGCUUGTT against Ptk2b, the z-score was 0.668 (inactive).
In the case of GGAAGAUCUCUUGUCUGCUTT against Mtcp1, the z-score is reported as -0.269 (inactive).
For GGCGCAAAUACUUCUUCAUTT against Nrg1, the z-score was 0.533 (inactive).
In the case of GGCAAAAUCUAUUGUCUUCTT against Ran, the z-score is reported as -2.2 (active).
In the case of GGAAGACAGGCAUAAAAAATT against Slc41a2, the z-score is reported as -1.38 (inactive).
For GGUGCCAUUCAUCUUUCAATT against Tmprss3, the z-score was 1.85 (inactive).
For GGUCAGUGACAUUAUCAAUTT against Vmn1r237, the z-score was 1.84 (inactive).

Source: PubChem BioAssay AID1508600 (Functional Genomics Laboratory (NCATS/FGL), 2020)
